This assay is described as follows: small-molecule microarray binders of probe aLefty2, primary screen, biochemical, biotinylated probe, 635/667 nm fluorescence (AID 1094).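 Further: score merges spot fluorescence near 667 nm with spot signal-to-noise ratio.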 Particulars: higher = more signal.
In the case of `COC(=O)C(CC#Cc1ccc2c(c1)[C@]1(C(=O)N2)[C@H](c2ccccc2OCCO)N2[C@H](c3ccccc3)[C@H](c3ccccc3)OC(=O)[C@H]2[C@@H]1C(=O)N1CCN(c2ncccn2)CC1)C(=O)OC`, the composite z-score is -0.107.
In the case of `COC(=O)[C@@]1(Cc2ccc(F)cc2)[C@H]2c3cc(C(=O)N(C)C)n(Cc4ccc(C(F)(F)F)nc4)c3C[C@H]2CN1C(=O)c1ccccc1`, the composite z-score was determined as 0.317.
Compound `COCCCNC(=O)[C@]1(Cc2ccccc2CN=[N+]=[N-])N=C(c2ccc(OCCCO)cc2)O[C@@H]1c1ccccc1N=[N+]=[N-]` returned a composite z-score of 0.862.
The compound `[N-]=[N+]=Nc1ccccc1C[C@]1(C(N)=O)COC(c2ccc(OCCCO)cc2)=N1` returned a composite z-score of 0.538.
In the case of `COc1cc(Cc2cc3c(c(-c4ccccc4)n2)[Si](C(C)C)(C(C)C)OC3)cc(OC)c1OC` it was -0.0991.
Compound `COC(=O)C[C@H]1O[C@]2(C(=O)N(C)c3ccccc32)[C@@H](C)[C@@H]1[Si](C)(C)c1ccccc1` gave a composite z-score of 0.0718.
Consider `C=CC[C@H](O)c1ccc(O)c(F)c1`, for which the composite z-score is -0.103.
With `COc1ccc(CCNC(=O)[C@@H]2c3ccccc3C(=O)N(C(C)C)[C@H]2c2ccc(CO)cc2)cc1` the figure was 0.0129; with `COC(=O)[C@@]1(Cc2ccc(F)cc2)[C@H]2c3cc(C(=O)N(C)C)n(CCF)c3C[C@H]2CN1C(=O)c1ccccc1`, 0.265; with `Cc1ccc(N2C(=O)c3ccccc3[C@@H](C(=O)NCCN3CCOCC3)[C@@H]2c2ccc(CO)cc2)nc1`, -0.0798.
With `O=C/C=C/c1ccc(-c2ccccc2)cc1` the figure was -0.103; with `CC[C@@H](O[Si](C#C[Si](C(C)C)(C(C)C)C(C)C)(C(C)C)C(C)C)c1cn([C@H](C)c2ccccc2)nn1`, -0.148.
As to `CCOC(=O)C1=CCC(c2cccn2C(=O)OC(C)(C)C)N(S(=O)(=O)c2ccc(C)cc2)C1` (stereo unspecified), the composite z-score came out at 0.194.
Regarding `CC[C@@H]1C=C(C(=O)O)[C@H](c2cccc(Cl)c2)N1S(=O)(=O)c1ccc(C)cc1`, the composite z-score stood at 0.0595.
Turning to `O=C1O[C@H](c2ccccc2)[C@H](c2ccccc2)N2[C@H]1[C@@H](C(=O)O)[C@]1(C(=O)Nc3ccccc31)[C@H]2c1ccc(OCCO)cc1`, the composite z-score is -0.065.
Consider `COc1ccc(NN2C(C(O)c3ccc(F)cc3)C=CC3C(=O)N(C4CCCCC4)C(=O)C32)cc1` (stereo unspecified), for which the composite z-score was 0.12.
In the case of `C=CCNC(=O)[C@@H]1[C@H]2C(=O)O[C@H](c3ccccc3)[C@H](c3ccccc3)N2[C@H](c2ccc(OCCO)cc2)[C@@]12C(=O)Nc1ccc(C#CCNC(N)=O)cc12` it was -0.0368; in that of `CCCCN1CC=CC23O[C@@H]4C=CCCOC(=O)C4[C@H]2C(=O)N(CCO)[C@@H]3C1=O` (stereo partly specified), -0.182; in that of `CN1C(=O)C2C=CC(C(O)c3ccc([N+](=O)[O-])cc3)N(Nc3ccccc3)C2C1=O` (stereo unspecified), 0.222.
`CC(C)[Si]1(C(C)C)OCc2cc(-c3ccc(-c4ccc(Cl)c(Cl)c4)o3)nc(-c3ccc(Oc4ccccc4)cc3)c21` had a composite z-score of 0.0358.
Regarding `C=C1C(=O)C=C2CN(C(=O)c3ccccc3)[C@@](Cc3ccc(F)cc3)(C(=O)OC)[C@@H]12`, the composite z-score was 0.513.
For `CN(C)C(=O)[C@]1(CCS(=O)(=O)c2ccccc2)N=C(c2ccc(OCCCO)cc2)O[C@@H]1c1ccccc1CN=[N+]=[N-]`, the composite z-score was -0.0079.
As to `CN1C2C=C(c3ccc(CO)cc3)C(C3C(=O)N(C(N)=O)C(=O)C32)C1C1CC1` (stereo unspecified), the composite z-score was -0.178.
On to `CCCNC(=O)[C@@]1(Sc2ccc(C)cc2)CC(=O)N(Cc2cc(C(F)(F)F)cc(C(F)(F)F)c2)[C@@H]1c1ccc(CO)cc1`, for which the composite z-score was -0.122.
`COCCOC(=O)N1C(=O)[C@@]2(c3cc(C#CC4(O)CCCCCC4)ccc31)[C@H](C(N)=O)[C@H]1C(=O)O[C@H](c3ccccc3)[C@H](c3ccccc3)N1[C@@H]2c1ccc(OCCO)cc1` came in with a composite z-score of 0.0723.
Take `CC(C)C[C@@H]1NC(=O)[C@@H]2C[C@H](C(=O)NCCCCCNC(=O)CS)[C@H](c3ccc(O)cc3)N2C1=O`: the composite z-score is -0.0437.
`Cc1ccc(S(=O)(=O)N2[C@@H](c3ccccc3)C(C(=O)O)=CC[C@H]2c2ccc(F)cc2)cc1`: the composite z-score is -0.0803.
Compound `CCCCCN1CC=CC23O[C@@H]4/C=C\CCCOC(=O)C4[C@H]2C(=O)N(CCO)[C@@H]3C1=O` (stereo partly specified) had a composite z-score of -0.134.
With `C=C(C(=O)CC[C@@H](OC(=O)c1cccnc1)c1cccc(OCCO)c1)C(C)C` the figure was -0.0962; with `O=C1C2C=CC(C(O)C3CC=CCC3)N(Nc3ccc([N+](=O)[O-])cc3)C2C(=O)N1c1ccccc1` (stereo unspecified), 0.486.
The compound `CCCCC(=C=CC[C@@H](O)c1ccccc1OCCO)C[C@@H](O)c1ccccn1` came in with a composite z-score of -0.119.

For the origin of these results see PubChem BioAssay.
